Anthrax LF prot: anthrax lethal factor protease inhibition; P15917; multiplex microsphere protease cleavage assay, LF; inhibition, % at 10 µM; actives 0.12% (n = 360,000); AID 588501; further: plate controls were buffer without enzyme for full effect and enzyme alone for no effect
BoNT-F LC inh: BoNT F light chain protease inhibition; Multiplex microsphere protease cleavage assay, flow cytometry; inhibition, % at 10 µM; actives 0.22% (n = 360,000); AID 588497; in the data active means inhibition above about 35%, passing the limit was not always enough; inconclusive means no clear call, values can overlap the other calls; further: plate controls were buffer without enzyme for full effect and enzyme alone for no effect
BoNT-A LC inh2: inhibitors of Botulinum neurotoxin A light chain protease | multiplex microsphere protease substrate cleavage, flow cytometry | actives 0.17% (n = 360,000) | inhibition, % at 10 µM; further: plate controls were buffer without enzyme for full effect and enzyme alone for no effect
TcdB GH inh: TcdB glycohydrolase inhibition. TcdB glycohydrolase enzymatic assay, plate reader. actives 0.24% (n = 350,000). inhibition, % at 9.99 µM. P18177; in the data active means inhibition above about 10%
Bead autofluor: flagged as autofluorescent in microsphere protease counterscreen; compound autofluorescence counterscreen, microsphere flow cytometry; active compounds read high; fluorescence intensity (test concentration not listed); actives 3.1% (n = 360,000); AID 624483; in the data active means fluorescence intensity above about 16000; inconclusive means no clear call, values can overlap the other calls
An asterisk follows results filed as active; ? = inconclusive; · = no result given; ! = not confirmed by another sample. Only a selection was taken, and hits are over-represented in it overall. Unless noted, no stated cut-off is given here; in the data, active means inhibition above about 30%; inconclusive means no clear call, values can overlap the other calls; inactive means below that.

SMILES	Anthrax LF prot	BoNT-F LC inh	BoNT-A LC inh2	TcdB GH inh	Bead autofluor
CC(=O)c1ccc(NC(=O)C2CCCNC2=O)cc1 (stereo unspecified)	-4	-1	?	·	21778*
COc1ccc(-c2ccc(C3[C@H]4CNC[C@@H]3N4C(=O)Nc3ccccc3F)cc2)cc1 (stereo partly specified)	·	·	·	-2	·
CCC(=O)N1[C@@H]2c3cccc(=O)n3C[C@H]1[C@H](CO)[C@H]2C(=O)NC1CCCCC1	·	·	·	0	·
O=C(C[C@@H]1CC[C@H]2[C@@H](COC[C@@H](O)CN2Cc2ccc3c(c2)OCO3)O1)N1CCOCC1	·	·	·	0	·
CC1(c2ccccn2)Nc2ccccc2-c2nc3ccccc3n21 (stereo unspecified)	-3	-4	-1	·	22286*
O=C(Nc1nc(COc2ccccc2)cs1)C12CC3CC(CC(C3)C1)C2	-2	-6	-6	·	24492*
CC(NC(=O)c1ccc(-c2cc(C(F)(F)F)ccc2Cl)o1)c1ccccc1 (stereo unspecified)	1	0	?	·	20639*
Cc1ccccc1NC(=O)CSc1nc(N)c(C#N)cc1C#N	-2	0	0	·	16586*
O=C(CN1CCOCC1)NCc1ccccc1	-4	2	0	3	7755
CCOC(=O)c1ccc(NC(=O)CSC2=NC(=O)C(CC)C(=O)N2)cc1 (stereo unspecified)	-2	-2	0	·	16464*
CCc1sc(C(=O)N2CCCN(C)CC2)cc1Br	1	1	0	-1	5673
CCN(C1CCCCC1)S(=O)(=O)c1ccc(C(=O)O)cc1	-2	-2	0	·	23470*
CCCC(=O)Nn1cnc2c(c1=O)C1(CCCC1)Cc1ccccc1-2	-5	1	-1	·	5081
COc1cc(NC(=O)c2noc3c2CCC3)c(OC)cc1Cl	-1	3	3	·	19679*
CN(C)C(=O)C[C@@H]1C=C[C@@H](NC(=O)NC2CCCCC2)[C@H](CO)O1	·	·	·	1	·
O=C(C[C@H]1CC[C@H](NC(=O)CC2CC2)[C@@H](CO)O1)NCc1ccc(Cl)cc1	·	·	·	1	·
COCC(=O)Nc1ccc2c(c1)OC[C@@H](C)N(Cc1cccnc1)C[C@H](C)[C@H](OC)CN(C)C2=O	·	·	·	0	·
C[C@@H]1CCCCO[C@H](CN(C)S(=O)(=O)c2cccs2)[C@@H](C)CN([C@@H](C)CO)C(=O)c2cc(NC(=O)CCCN(C)C)ccc2O1	·	·	·	2	·
O=C(CC1CC1)N1CC2(C1)[C@@H](c1ccccc1)[C@H](CO)N2C(=O)c1cnccn1	·	·	·	0	·
CCCNC(=O)N1C[C@@H](C)[C@@H](OC)CN(C)C(=O)c2cc(NC(C)=O)ccc2OC[C@@H]1C	·	·	·	0	·
O=C(CSc1ncn(-c2ccccc2)n1)Nc1nc(-c2ccccc2)cs1	-10	1	?	·	20833*
CCOC(=O)c1c(C)[nH]c(C(=O)COC(=O)COc2ccccc2C)c1C	0	-3	0	0	2053
CCc1nc2ccccc2n1Cc1ccccc1OC	-3	-4	0	·	2792
Cc1cnc(C(=O)Nc2ccc(F)cc2)cn1	2	6	3	·	21955*
Cc1ccc(Sc2nnc(Cc3ccccc3)c3ccccc23)cc1	-5	0	?	2	22795*
SMILES	Anthrax LF prot	BoNT-F LC inh	BoNT-A LC inh2	TcdB GH inh	Bead autofluor
O=C(N1CCOCC1)N1CCN(Cc2ccccc2)CC1	-12	13	?	0	16289*
CC(C)NC(=O)NCC[C@H]1CC[C@@H](NS(=O)(=O)c2ccc(-c3ccccc3)cc2)[C@@H](CO)O1	·	·	·	-1	·
O=C(COc1ccc(S(=O)(=O)N2CCOCC2)cc1)NCCc1ccccc1	0	?	-1	1	5843
O=S(=O)(c1ccc(Br)s1)N1CCC(Cc2ccccc2)CC1	-2	0	1	·	23471*
O=C1NC(=O)N(CCC2=CCCCC2)C(=O)/C1=C/c1ccc(O)cc1	-3	-1	0	-1	2262
O=C1NC2(CCc3ccccc32)C(=O)N1CCOc1ccc(Cl)cc1 (stereo unspecified)	-3	1	0	·	4214
COc1cccc(CNC(=O)c2cccc(Br)c2)c1	0	-11	-1	·	2471
OCCCNc1ncnc2sc3c(c12)CCN(Cc1ccccc1)C3	-24	?	35*	0	7833
COc1ccc(CN(C)C[C@@H]2OCCCC[C@H](C)Oc3ccc(NS(=O)(=O)c4ccc(Cl)cc4)cc3C(=O)N([C@@H](C)CO)C[C@H]2C)cc1	·	·	·	1	·
O=C(O)C1C2C=CC(C2)C1C(=O)NCCCn1ccnc1 (stereo unspecified)	-2	0	0	·	22134*
CN1C(=O)C(=Cc2ccc(N3CCOCC3)o2)C(=O)N(C)C1=O	1	-4	-1	·	2485
CCOc1ccccc1OCC(=O)Nc1ccc(S(=O)(=O)Nc2nc(C)cc(C)n2)cc1	-2	-3	-2	·	20817*
C[C@@H]1CN([C@H](C)CO)C(=O)c2cc(Br)cnc2O[C@H]1CN(C)S(=O)(=O)c1ccccc1	·	·	·	-3	·
Cc1nc(SCC(=O)Nc2ccc3c(c2)OCCO3)c2oc3ccccc3c2n1	1	0	0	·	20676*
COc1ccc(NC(=O)N2CCCc3ccccc32)cc1	-1	-3	0	·	20850*
O=C(O)c1ccccc1-c1c2cc(I)c(=O)c(I)c-2oc2c(I)c(O)c(I)cc12	33*	38*!	64*	-8	3911
Cc1cc([N+](=O)[O-])nn1Cn1nc([N+](=O)[O-])cc1C	1	-1	-1	1	3444
Cc1ccc(C(=O)C2CCN(CC(=O)Nc3ccc4c(c3)OCCO4)CC2)cc1	0	-3	1	·	23981*
CC(C)c1ccccc1N1CC(C(=O)O)CC1=O (stereo unspecified)	-14	1	2	1	21241*
COc1ccc(-c2noc(CCC(N)=O)n2)cc1OC	-4	-8	?	·	22164*
C[C@@H]1CN([C@H](C)CO)C(=O)c2cccc(NS(=O)(=O)c3ccccc3)c2O[C@H]1CN(C)Cc1ccc(-c2ccccc2)cc1	·	·	·	-9	·
COc1ccc(CCn2c(=N)c(S(=O)(=O)c3ccccc3)cc3c(=O)n4ccccc4nc32)cc1	2	6	3	1	5759
CC1(C)c2ssc(=S)c2-c2ccccc2N1C(=O)CSC1=NCCS1	3	4	1	·	3659
CC(C)NC(=O)Nc1ccc2c(c1)C(=O)N([C@@H](C)CO)C[C@H](C)[C@@H](CN(C)C)OCCCC[C@H](C)O2	·	·	·	-7	·
Cn1c(CCN2CCN(c3ccc(F)cc3)CC2)nc2cc(NC(=O)c3ccco3)ccc21	-2	-4	0	·	24006*
O=C1CC(c2ccccc2Cl)C2=C(COC2=O)N1 (stereo unspecified)	-1	2	0	·	23482*
CCNS(=O)(=O)c1ccc2c(c1)n(C)c(=O)n2C	1	2	4	·	22262*
Cc1ccc(-c2nc3ccccn3c2NC(=O)c2ccco2)cc1	-8	-21	-3	0	6801
CN(C)C(=O)c1ccc(-c2ccc([C@H]3[C@@H](CO)N4CCCCN(S(C)(=O)=O)C[C@@H]34)cc2)cc1	·	·	·	-1	·
COCc1nc2ccccc2n1Cc1cccc(C)c1	-1	-5	-2	·	16897*

Assay outcomes as filed in PubChem.
